# Test results: PubChem BioAssay (Tox21)
# Values joined by “and” are separate entries in the source; they are usually repeats but may differ in a detail not shown here. Equal entries are not always repeated. Results filed as inconclusive are left out. Where a call stands in place of a potency, no number is given. A structure can be active in one record and inactive in another. Active and inactive are the calls of the source. Unless noted, calls come from the whole dose curve; as a rule, active = well fitted curve in the direction sought with a large enough effect in the repeat runs; inconclusive = weak or mixed curves; inactive = no such curve, though single readings can be large; an effect the other way counts as inactive or inconclusive.
# What was measured:
# [1] = qHTS assay to identify aromatase inhibitors - cell viability counter screen (AID 743084);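 note: cells stimulated with testosterone during compound exposure; nearly all actives have a fitted effect of over 55% in size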; note: potency is the fitted concentration of half-maximal effect
# [2] = target: Aryl hydrocarbon receptor (Homo sapiens) (UniProt P35869); experiment: qHTS assay to identify small molecule that activate the aryl hydrocarbon receptor (AhR) signaling pathway (AID 743085); note: nearly all actives have a fitted effect of over 15% in size; note: potency is the fitted concentration of half-maximal effect;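 for activation: HG2L7.5c1 human HepG2 liver cells with stably integrated DRE-driven firefly reporter; series mostly up to about 70 µM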
# Sequence of Aryl hydrocarbon receptor (Homo sapiens) (P35869 whole entry, looked up): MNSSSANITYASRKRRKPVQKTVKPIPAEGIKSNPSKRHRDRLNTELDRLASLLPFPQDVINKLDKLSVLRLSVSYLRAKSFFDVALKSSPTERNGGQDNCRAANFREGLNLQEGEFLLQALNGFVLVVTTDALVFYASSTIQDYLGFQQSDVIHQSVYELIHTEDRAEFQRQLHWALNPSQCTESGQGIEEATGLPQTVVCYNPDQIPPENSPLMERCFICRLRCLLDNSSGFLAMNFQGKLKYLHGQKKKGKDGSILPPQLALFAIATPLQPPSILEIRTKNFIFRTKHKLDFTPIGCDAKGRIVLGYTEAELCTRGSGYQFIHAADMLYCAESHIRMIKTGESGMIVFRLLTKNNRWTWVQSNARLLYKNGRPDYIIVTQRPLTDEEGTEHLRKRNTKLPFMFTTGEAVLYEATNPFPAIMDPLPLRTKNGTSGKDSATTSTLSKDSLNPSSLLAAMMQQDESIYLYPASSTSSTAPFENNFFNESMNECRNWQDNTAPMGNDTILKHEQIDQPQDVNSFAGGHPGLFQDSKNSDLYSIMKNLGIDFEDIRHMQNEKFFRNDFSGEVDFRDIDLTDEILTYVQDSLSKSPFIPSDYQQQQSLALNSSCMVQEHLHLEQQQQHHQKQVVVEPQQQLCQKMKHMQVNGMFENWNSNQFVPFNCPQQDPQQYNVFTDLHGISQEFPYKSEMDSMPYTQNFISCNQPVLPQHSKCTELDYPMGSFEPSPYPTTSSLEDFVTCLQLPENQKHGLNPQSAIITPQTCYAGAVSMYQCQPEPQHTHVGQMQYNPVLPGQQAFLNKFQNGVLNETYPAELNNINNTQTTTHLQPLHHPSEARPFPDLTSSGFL
# In short: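 Cell line HG2L7.5c1 (human hepatoma, 20× DRE-luc). Plated, 5 h 37C, compound/DMSO added, 24 h 37C. CellTiter-Fluor 30 min 37C → fluorescence; then ONE-Glo 30 min RT → luminescence.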
# [3] = qHTS assay to identify small molecule that activate the aryl hydrocarbon receptor (AhR) signaling pathway - cell viability counter screen (AID 743086); note: nearly all actives have a fitted effect of over 45% in size; note: potency is the fitted concentration of half-maximal effect
# In short: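 HepG2-AhR-luc (HG2L7.5c1) cells, 4000/well, were preincubated 5 h at 37C, exposed to compound in qHTS format for 24 hr at 37C, then given CellTiter-Fluor for 30 min; viability was read as fluorescence in the reporter wells.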
# [4] = qHTS assay for small molecule agonists of the antioxidant response element (ARE) signaling pathway - cell viability counter screen (AID 743203; calls by dose curve; note: nearly all actives have a fitted effect of over 55% in size; note: potency is the fitted concentration of half-maximal effect)
# In short: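 Viability counter screen: stably transfected ARE-bla HepG2 line, 16 hrs compound exposure at 37C/5% CO2, ATP-based CellTiter-Glo luminescence measured in the reporter wells.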
# [5] = qHTS assay for small molecule activators of the heat shock response signaling pathway - cell viability counter screen (AID 743209); note: nearly all actives have a fitted effect of over 50% in size; note: potency is the fitted concentration of half-maximal effect
# In short: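 Viability of HSE-bla HeLa cells is measured with CellTiter-Glo in the wells already used for the reporter read. Compound exposure lasts 5 h at 37 C, and luminescence is read after 30 min at room temperature.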
# [6] = qHTS assay for small molecule activators of the heat shock response signaling pathway (AID 743210; active = well fitted activation curve with a large enough effect in the signal ratio in the repeat runs, with a control signal flat, not every such curve was filed as active; the % refers to the signal ratio; note: series mostly up to about 63 µM)
# In short: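 Heat shock element–beta-lactamase HeLa reporter cells; qHTS with compounds for 5 h at 37 C; detection by FRET substrate fluorescence after 2.5 h at RT.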
# [7] = qHTS assay to identify small molecule agonists of the peroxisome proliferator-activated receptor delta (PPARd) signaling pathway - cell viability counter screen (AID 743211); note: potency is the fitted concentration of half-maximal effect; nearly all actives have a fitted effect of over 55% in size
# In short: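 HEK293H PPARd-bla, 3000 cells/well; 5 h preincubation 37C/5% CO2; cpd in DMSO, 17 h 37C; B/G FRET substrate 2 h RT; CellTiter-Glo 30 min RT, luminescence.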
# [8] = target: Peroxisome proliferator-activated receptor delta (Homo sapiens) (UniProt Q03181); experiment: qHTS assay to identify small molecule agonists of the peroxisome proliferator-activated receptor delta (PPARd) signaling pathway (AID 743212; calls by dose curve)
# Sequence of Peroxisome proliferator-activated receptor delta (Homo sapiens) (Q03181 whole entry, looked up): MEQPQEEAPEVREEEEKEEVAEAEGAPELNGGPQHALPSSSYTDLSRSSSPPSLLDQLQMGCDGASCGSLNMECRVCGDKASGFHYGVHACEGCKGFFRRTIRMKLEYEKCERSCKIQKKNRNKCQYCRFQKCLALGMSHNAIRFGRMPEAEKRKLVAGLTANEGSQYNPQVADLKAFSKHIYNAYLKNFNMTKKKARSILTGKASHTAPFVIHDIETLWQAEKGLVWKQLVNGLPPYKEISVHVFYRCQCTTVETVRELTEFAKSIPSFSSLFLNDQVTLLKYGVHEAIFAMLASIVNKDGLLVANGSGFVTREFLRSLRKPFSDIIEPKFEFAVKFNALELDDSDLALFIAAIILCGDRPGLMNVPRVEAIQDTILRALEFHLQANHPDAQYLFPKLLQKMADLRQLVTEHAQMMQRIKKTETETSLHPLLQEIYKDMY
# In short: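 Beta-lactamase reporter read by fluorescence (LiveBLAzer B/G FRET, 2 h, room temperature). Test agents, in DMSO, incubated at 37 C with PPARd-bla HEK293H cells.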
# [9] = qHTS assay to identify small molecule antagonists of the peroxisome proliferator-activated receptor delta (PPARd) signaling pathway - cell viability counter screen (AID 743213); note: nearly all actives have a fitted effect of over 50% in size; note: potency is the fitted concentration of half-maximal effect
# In short: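 In this counter screen, HEK293H cells carrying a UAS-beta-lactamase reporter are co-treated with test compounds and 300 nM L165041 (final) for 17 h at 37 C; cell viability is quantified by CellTiter-Glo luminescence.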
# [10] = target: Peroxisome proliferator-activated receptor delta (Homo sapiens) (UniProt Q03181); experiment: qHTS assay to identify small molecule antagonists of the peroxisome proliferator-activated receptor delta (PPARd) signaling pathway (AID 743215; active = well fitted inhibition curve with a large enough effect in the signal ratio in the repeat runs, not every such curve was filed as active; the % refers to the signal ratio;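 note: cells stimulated with agonist L165041 at 300 nM final during compound exposure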; note: potency is the fitted concentration of half-maximal effect)
# In short: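 Plated HEK293H PPARd-bla cells rested 5 h at 37 C and 5% CO2. Compound, then agonist L165041 at 300 nM final, was added; 17 h at 37 C followed. Substrate loading, 2 h room temperature, fluorescence measured.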
# [11] = qHTS assay to identify small molecule agonists of the farnesoid-X-receptor (FXR) signaling pathway - cell viability counter screen (AID 743218); note: nearly all actives have a fitted effect of over 45% in size; note: potency is the fitted concentration of half-maximal effect
# In short: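 Viability of FXR-bla HEK 293T cells is measured by ATP-based CellTiter-Glo luminescence following 16 h compound treatment at 37 C and a prior 2 h room-temperature beta-lactamase substrate step.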
# [12] = target: Bile acid receptor (Homo sapiens) (UniProt Q96RI1); experiment: qHTS assay to identify small molecule agonists of the farnesoid-X-receptor (FXR) signaling pathway (AID 743220; active = well fitted activation curve with a large enough effect in the signal ratio in the repeat runs, not every such curve was filed as active; the % refers to the signal ratio)
# Sequence of Bile acid receptor (Homo sapiens) (Q96RI1 whole entry, looked up): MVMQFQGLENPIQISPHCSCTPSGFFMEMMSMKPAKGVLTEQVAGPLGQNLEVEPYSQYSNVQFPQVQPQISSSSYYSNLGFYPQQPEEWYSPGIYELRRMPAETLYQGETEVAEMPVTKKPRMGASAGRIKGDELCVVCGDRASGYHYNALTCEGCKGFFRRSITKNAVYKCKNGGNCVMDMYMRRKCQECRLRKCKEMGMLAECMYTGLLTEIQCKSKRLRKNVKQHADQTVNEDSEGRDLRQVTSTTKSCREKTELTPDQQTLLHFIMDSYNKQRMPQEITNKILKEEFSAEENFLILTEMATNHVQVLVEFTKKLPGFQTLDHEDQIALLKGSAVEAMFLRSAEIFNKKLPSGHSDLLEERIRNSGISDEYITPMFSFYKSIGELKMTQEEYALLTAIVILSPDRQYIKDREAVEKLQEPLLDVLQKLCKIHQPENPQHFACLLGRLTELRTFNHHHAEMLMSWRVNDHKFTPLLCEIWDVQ
# In short: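 FXR-UAS-bla HEK 293T cells carrying a UAS-driven beta-lactamase reporter were plated for 5 h at 37C/5% CO2, then exposed to DMSO-dissolved Tox21 10K compounds for 16 h at 37C. A LiveBLAzer B/G FRET substrate was loaded for 2 h at room temperature before fluorescence reading.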
# [13] = target: Vitamin D3 receptor (Homo sapiens) (UniProt P11473); experiment: qHTS assay to identify small molecule agonists of the vitamin D receptor (VDR) signaling pathway (AID 743222; calls by dose curve)
# Sequence of Vitamin D3 receptor (Homo sapiens) (P11473 whole entry, looked up): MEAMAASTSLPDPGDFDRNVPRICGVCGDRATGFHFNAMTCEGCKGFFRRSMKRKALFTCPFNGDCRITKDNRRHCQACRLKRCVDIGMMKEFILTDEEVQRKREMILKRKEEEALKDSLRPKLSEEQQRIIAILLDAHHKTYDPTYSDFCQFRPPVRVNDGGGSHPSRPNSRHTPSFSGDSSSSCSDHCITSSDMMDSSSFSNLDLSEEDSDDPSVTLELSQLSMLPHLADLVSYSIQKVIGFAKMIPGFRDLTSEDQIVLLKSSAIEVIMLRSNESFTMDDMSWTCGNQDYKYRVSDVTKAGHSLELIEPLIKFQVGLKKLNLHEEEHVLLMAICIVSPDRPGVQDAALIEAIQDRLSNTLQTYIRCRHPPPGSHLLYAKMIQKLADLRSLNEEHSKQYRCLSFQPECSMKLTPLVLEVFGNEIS
# In short: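 Fluorescence from cleaved LiveBLAzer B/G FRET substrate served as readout. VDR-bla cells had been treated 16 h at 37C with test compounds in DMSO, following a 4 h settling period, and substrate was loaded for 2 h at RT.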
# [14] = qHTS assay to identify small molecule antagonists of the peroxisome proliferator-activated receptor gamma (PPARg) signaling pathway - cell viability counter screen (AID 743194); note: nearly all actives have a fitted effect of over 55% in size; note: potency is the fitted concentration of half-maximal effect
# In short: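 PPARg-UAS-bla HEK293H cells were plated, rested 5 h at 37 C, then treated with compounds plus rosiglitazone (50 nM final) for 17 h at 37 C; viability was then read by CellTiter-Glo luminescence after 30 min at room temperature.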
# [15] = qHTS assay to identify small molecule antagonists of the farnesoid-X-receptor (FXR) signaling pathway - cell viability counter screen (AID 743221; active = well fitted cell-killing curve with a large enough effect in the repeat runs, not every such curve was filed as active; note: nearly all actives have a fitted effect of over 50% in size)
# In short: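 Luminescence from CellTiter-Glo measures cytotoxicity in GeneBLAzer FXR-UAS-bla HEK 293T cells. Cells were exposed to compounds with 50 uM chenodeoxycholic acid (final) for 16 h at 37 C, in wells also used for the reporter readout.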
# [16] = target: Peroxisome proliferator-activated receptor gamma (Homo sapiens) (UniProt P37231); experiment: qHTS assay to identify small molecule agonists of the peroxisome proliferator-activated receptor gamma (PPARg) signaling pathway (AID 743094; active = well fitted activation curve with a large enough effect in the signal ratio in the repeat runs, not every such curve was filed as active; the % refers to the signal ratio)
# Sequence of Peroxisome proliferator-activated receptor gamma (Homo sapiens) (P37231 whole entry, looked up): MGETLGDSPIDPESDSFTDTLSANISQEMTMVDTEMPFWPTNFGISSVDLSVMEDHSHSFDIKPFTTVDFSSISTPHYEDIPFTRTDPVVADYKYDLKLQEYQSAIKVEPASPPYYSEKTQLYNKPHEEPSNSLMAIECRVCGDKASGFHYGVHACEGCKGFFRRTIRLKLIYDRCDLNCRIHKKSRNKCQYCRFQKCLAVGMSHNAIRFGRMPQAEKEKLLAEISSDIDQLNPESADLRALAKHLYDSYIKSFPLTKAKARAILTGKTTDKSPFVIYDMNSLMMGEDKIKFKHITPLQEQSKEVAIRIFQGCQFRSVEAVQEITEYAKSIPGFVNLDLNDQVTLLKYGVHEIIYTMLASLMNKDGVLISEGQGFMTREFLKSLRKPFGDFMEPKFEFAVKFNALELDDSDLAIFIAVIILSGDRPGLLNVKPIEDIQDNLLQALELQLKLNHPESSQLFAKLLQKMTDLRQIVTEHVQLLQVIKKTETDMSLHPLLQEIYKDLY
# In short: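 Reporter activation was scored by fluorescence of cleaved LiveBLAzer B/G substrate (1 h, room temperature) in PPARg-bla HEK293H cells previously treated 17 h at 37C with DMSO-dissolved compounds.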
# [17] = target: Peroxisome proliferator-activated receptor gamma (Homo sapiens) (UniProt P37231); experiment: qHTS assay to identify small molecule antagonists of the peroxisome proliferator-activated receptor gamma (PPARg) signaling pathway (AID 743191; calls by dose curve; note: series mostly up to about 63 µM; nearly all actives have a fitted effect of over 30% in size)
# In short: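 GeneBLAzer PPARg UAS-bla HEK293H cells carrying a UAS-driven beta-lactamase reporter were plated at 3000 cells/well, preincubated 5 h at 37C, then given compound for 17 h at 37C; LiveBLAzer B/G FRET substrate was read after 1 h at room temperature.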
# [18] = qHTS assay for small molecule agonists of the antioxidant response element (ARE) signaling pathway (AID 743202; active = well fitted activation curve with a large enough effect in the signal ratio in the repeat runs, not every such curve was filed as active; the % refers to the signal ratio)
# In short: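 Following a 16 h, 37 C exposure of reporter HepG2 cells (ARE-driven beta-lactamase, 2,000 cells/well) to compounds, FRET substrate was applied for 2 h at room temperature and fluorescence intensity recorded.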
# [19] = target: Bile acid receptor (Homo sapiens) (UniProt Q96RI1); experiment: qHTS assay to identify small molecule antagonists of the farnesoid-X-receptor (FXR) signaling pathway (AID 743217; active = well fitted inhibition curve with a large enough effect in the signal ratio in the repeat runs, not every such curve was filed as active; the % refers to the signal ratio)
# In short: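 Screen of the Tox21 10K library in quantitative HTS format using FXR-UAS-bla HEK 293T reporter cells. Agonist chenodeoxycholic acid, 50 uM final, added with compounds; 16 h incubation at 37 °C; beta-lactamase FRET fluorescence measured.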
# [20] = target: Vitamin D3 receptor (Homo sapiens) (UniProt P11473); experiment: qHTS assay to identify small molecule antagonists of the vitamin D receptor (VDR) signaling pathway (AID 743223; active = well fitted inhibition curve with a large enough effect in the signal ratio in the repeat runs, not every such curve was filed as active; the % refers to the signal ratio)
# In short: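 Antagonist mode uses 1alpha,25-dihydroxyvitamin D3 at 3 nM final as stimulus. VDR-bla cells receive compounds in DMSO, incubate 16 h at 37C, then a beta-lactamase FRET substrate for 2 h at room temperature before fluorescence measurement.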
structure (smiles),measurement,setting,value
CCC(C)c1cc([N+](=O)[O-])cc([N+](=O)[O-])c1OC(=O)OC(C)C (stereo unspecified),Potency,[1],54.5 µM (active)
same,Potency,[2],inactive
same,Potency,[3],43.3 µM (active)
same,Potency,[4],24.3 µM (active)
same,Potency,[5],21.9 µM (active)
CCN(CC)CCNc1ccc(CO)c2sc3ccccc3c(=O)c12,Potency,[1],inactive
same,Potency,[2],0.531 µM (active)
same,Potency,[3],6.68 µM (active)
same,Potency,[4],6.68 µM (active)
same,Potency,[5],inactive
same,Potency,[6],inactive
same,Potency,[7],18.8 µM (active)
same,outcome,[8],inactive
same,Potency,[9],13.3 µM (active)
same,Potency,[10],23.7 µM (active)
same,Potency,[11],13.3 µM (active)
same,Potency,[12],inactive
same,Potency,[13],inactive
Clc1ccccc1CN1CCc2sccc2C1,Potency,[1],inactive
same,Potency,[2],inactive
same,Potency,[3],inactive
same,Potency,[14],inactive
same,Potency,[5],inactive
same,Potency,[11],inactive
same,Potency,[15],inactive
C[C@H]1O[C@@H](O[C@H]2[C@@H](O)C[C@H](O[C@H]3[C@@H](O)C[C@H](O[C@H]4CC[C@@]5(C)[C@H](CC[C@@H]6[C@@H]5C[C@@H](O)[C@]5(C)[C@@H](C7=CC(=O)OC7)CC[C@]65O)C4)O[C@@H]3C)O[C@@H]2C)C[C@H](O)[C@@H]1O,Potency,[1],inactive
same,Potency,[2],inactive
same,Potency,[3],inactive
same,Potency,[4],12.2 nM (active) and 7.6 nM (active)
same,Potency,[5],55 nM (active) and 13.6 nM (active)
same,Potency,[6],inactive
same,Potency,[7],0.0385 µM (active)
same,Potency,[11],24.6 nM (active) and 12.2 nM (active)
same,Potency,[12],inactive
COc1cc(C=C2CCC/C(=C\c3ccc(O)c(OC)c3)C2=O)ccc1O,Potency,[1],21.1 µM (active)
same,Potency,[2],inactive
same,Potency,[3],23.7 µM (active)
same,Potency,[4],26.6 µM (active)
same,Potency,[7],29.8 µM (active)
same,Potency,[11],21.1 µM (active)
CC1(C)C(=O)N(Br)C(=O)N1Br,Potency,[1],inactive
same,Potency,[2],inactive
same,Potency,[16],inactive
same,Potency,[17],inactive
same,Potency,[14],inactive
same,Potency,[18],inactive
same,Potency,[4],inactive
same,Potency,[5],inactive
same,Potency,[6],inactive
same,outcome,[8],inactive
same,Potency,[9],inactive
same,Potency,[10],inactive
same,Potency,[19],inactive
same,Potency,[11],inactive
same,Potency,[12],inactive
same,Potency,[13],inactive
CCCCCCCCCCCCN(CCO)CCO,Potency,[1],48.4 µM (active)
same,Potency,[2],inactive
same,Potency,[14],54.7 µM (active)
same,Potency,[4],54.3 µM (active)
same,Potency,[5],54.7 µM (active)
same,Potency,[7],38.7 µM (active)
same,Potency,[9],48.8 µM (active)
same,Potency,[11],54.7 µM (active)
Oc1ccc(-c2ccc(O)cc2)cc1,Potency,[1],inactive
same,Potency,[2],inactive
same,Potency,[3],inactive
same,Potency,[14],inactive
same,Potency,[5],inactive
same,Potency,[6],inactive
same,Potency,[13],inactive
same,Potency,[20],inactive
C=C(c1ccc(C(=O)O)cc1)c1cc2c(cc1C)C(C)(C)CCC2(C)C,Potency,[1],inactive
same,Potency,[2],inactive
same,Potency,[3],inactive
same,Potency,[14],19.5 µM (active)
same,Potency,[4],13.7 µM (active)
same,Potency,[5],11 µM (active) and 21.1 µM (active)
same,Potency,[7],61.6 µM (active)
same,Potency,[9],21.9 µM (active) and 29.8 µM (active)
same,Potency,[11],24.5 µM (active)
same,Potency,[15],inactive
same,Potency,[13],inactive
CC=O,Potency,[1],36 µM (active)
same,Potency,[2],inactive
same,Potency,[14],25.7 µM (active)
same,Potency,[4],32 µM (active)
same,Potency,[5],22.9 µM (active)
same,Potency,[7],45.7 µM (active)
same,Potency,[9],40.7 µM (active)
same,Potency,[11],45.7 µM (active)
CCCSS/C(CCO)=C(\C)N(C=O)Cc1cnc(C)nc1N,Potency,[1],inactive
same,Potency,[2],inactive
same,Potency,[3],inactive
same,Potency,[14],inactive
same,Potency,[4],inactive
same,Potency,[5],inactive
same,Potency,[11],inactive
same,Potency,[15],inactive
same,Potency,[13],inactive
CN(C)CCCN1c2ccccc2CCc2ccccc21,Potency,[1],inactive
same,Potency,[2],inactive
same,Potency,[5],inactive
same,Potency,[9],24.5 µM (active) and 26.6 µM (active)
same,Potency,[11],19.5 µM (active) and inactive
same,Potency,[15],inactive
